# Results taken from ChEMBL document CHEMBL1961873, “Compounds: GSK PKIS; Assays: Nanosyn kinase panel” (2012).
# Assays:
# [1] = target: Sphingosine kinase 1 (Homo sapiens) (UniProt Q9NYA1); details: at 1 µM;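 also: mean SPHK1 inhibition value reported from the GSK PKIS kinase panel screen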
# [2] = target: T1, Sphingosine kinase 2 (Homo sapiens) (UniProt Q9NRA0); details: at 0.1 µM
# T1 sequence (whole entry): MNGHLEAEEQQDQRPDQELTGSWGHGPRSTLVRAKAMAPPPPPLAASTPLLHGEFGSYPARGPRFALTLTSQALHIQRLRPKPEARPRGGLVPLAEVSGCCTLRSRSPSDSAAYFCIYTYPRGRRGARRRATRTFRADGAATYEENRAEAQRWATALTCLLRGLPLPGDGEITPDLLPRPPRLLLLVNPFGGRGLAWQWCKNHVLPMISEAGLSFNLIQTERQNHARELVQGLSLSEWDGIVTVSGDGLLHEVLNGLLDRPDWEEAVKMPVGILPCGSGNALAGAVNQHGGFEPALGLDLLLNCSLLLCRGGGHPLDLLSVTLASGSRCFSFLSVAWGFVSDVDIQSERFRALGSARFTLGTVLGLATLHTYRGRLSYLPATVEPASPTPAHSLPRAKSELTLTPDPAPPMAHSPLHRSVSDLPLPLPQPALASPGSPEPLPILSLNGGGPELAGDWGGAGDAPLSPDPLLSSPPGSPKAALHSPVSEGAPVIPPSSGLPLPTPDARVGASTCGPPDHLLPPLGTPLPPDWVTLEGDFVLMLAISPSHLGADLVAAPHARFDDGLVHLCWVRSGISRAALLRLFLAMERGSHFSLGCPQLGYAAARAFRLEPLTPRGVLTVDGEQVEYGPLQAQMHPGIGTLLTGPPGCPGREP
# [3] = target: T1, Sphingosine kinase 2 (Homo sapiens); details: at 1 µM
# [4] = target: Casein kinase II subunit alpha (Homo sapiens) (UniProt P68400); details: at 0.1 µM
# [5] = target: Casein kinase II subunit alpha (Homo sapiens) (UniProt P68400); details: at 1 µM
# [6] = target: T2, Inhibitor of nuclear factor kappa-B kinase subunit alpha (Homo sapiens) (UniProt O15111); details: at 0.1 µM
# T2 sequence (whole entry): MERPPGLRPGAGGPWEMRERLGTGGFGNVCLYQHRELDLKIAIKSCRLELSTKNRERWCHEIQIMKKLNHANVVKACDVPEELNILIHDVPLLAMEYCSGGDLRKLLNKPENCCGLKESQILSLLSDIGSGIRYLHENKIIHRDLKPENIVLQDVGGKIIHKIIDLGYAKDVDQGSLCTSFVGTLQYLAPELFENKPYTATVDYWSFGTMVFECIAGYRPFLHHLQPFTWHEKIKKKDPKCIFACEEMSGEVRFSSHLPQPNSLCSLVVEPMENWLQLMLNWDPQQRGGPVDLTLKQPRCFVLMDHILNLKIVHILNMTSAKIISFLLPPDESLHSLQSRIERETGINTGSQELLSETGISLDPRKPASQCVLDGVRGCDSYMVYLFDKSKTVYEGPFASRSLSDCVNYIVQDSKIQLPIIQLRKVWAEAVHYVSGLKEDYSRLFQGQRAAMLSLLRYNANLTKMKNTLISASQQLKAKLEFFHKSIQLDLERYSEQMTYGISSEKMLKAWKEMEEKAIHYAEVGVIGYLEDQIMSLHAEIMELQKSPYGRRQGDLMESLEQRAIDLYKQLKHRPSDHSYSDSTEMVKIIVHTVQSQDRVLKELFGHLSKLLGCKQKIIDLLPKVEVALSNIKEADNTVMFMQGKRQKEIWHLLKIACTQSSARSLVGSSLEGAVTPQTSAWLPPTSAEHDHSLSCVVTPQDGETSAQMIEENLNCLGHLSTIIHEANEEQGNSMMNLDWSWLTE
# [7] = target: T2, Inhibitor of nuclear factor kappa-B kinase subunit alpha (Homo sapiens); details: at 1 µM
# [8] = target: T3, Inhibitor of nuclear factor kappa-B kinase subunit beta (Homo sapiens) (UniProt O14920); details: at 0.1 µM
# T3 sequence (whole entry): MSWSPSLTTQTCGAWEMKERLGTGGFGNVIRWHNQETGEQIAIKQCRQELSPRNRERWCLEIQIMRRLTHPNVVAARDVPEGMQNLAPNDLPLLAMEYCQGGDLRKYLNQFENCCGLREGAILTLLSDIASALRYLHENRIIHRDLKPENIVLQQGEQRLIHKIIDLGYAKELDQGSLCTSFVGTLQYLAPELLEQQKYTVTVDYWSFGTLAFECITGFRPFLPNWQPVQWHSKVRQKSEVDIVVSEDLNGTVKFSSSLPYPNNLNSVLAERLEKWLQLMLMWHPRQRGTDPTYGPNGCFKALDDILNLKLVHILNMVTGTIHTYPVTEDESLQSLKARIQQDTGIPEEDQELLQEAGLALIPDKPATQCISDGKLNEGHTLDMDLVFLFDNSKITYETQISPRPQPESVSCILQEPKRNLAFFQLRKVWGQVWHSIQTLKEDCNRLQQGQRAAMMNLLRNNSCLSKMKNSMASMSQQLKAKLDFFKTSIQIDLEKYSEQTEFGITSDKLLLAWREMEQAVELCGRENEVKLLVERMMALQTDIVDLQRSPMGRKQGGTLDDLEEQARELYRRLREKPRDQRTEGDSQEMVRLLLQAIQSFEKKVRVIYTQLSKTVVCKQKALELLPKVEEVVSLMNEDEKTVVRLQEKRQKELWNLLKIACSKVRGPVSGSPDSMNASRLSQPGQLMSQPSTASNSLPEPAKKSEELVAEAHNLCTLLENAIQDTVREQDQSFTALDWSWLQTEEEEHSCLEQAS
# [9] = target: T3, Inhibitor of nuclear factor kappa-B kinase subunit beta (Homo sapiens); details: at 1 µM
# [10] = target: T4, Inhibitor of nuclear factor kappa-B kinase subunit epsilon (Homo sapiens) (UniProt Q14164); details: at 0.1 µM
# T4 sequence (whole entry): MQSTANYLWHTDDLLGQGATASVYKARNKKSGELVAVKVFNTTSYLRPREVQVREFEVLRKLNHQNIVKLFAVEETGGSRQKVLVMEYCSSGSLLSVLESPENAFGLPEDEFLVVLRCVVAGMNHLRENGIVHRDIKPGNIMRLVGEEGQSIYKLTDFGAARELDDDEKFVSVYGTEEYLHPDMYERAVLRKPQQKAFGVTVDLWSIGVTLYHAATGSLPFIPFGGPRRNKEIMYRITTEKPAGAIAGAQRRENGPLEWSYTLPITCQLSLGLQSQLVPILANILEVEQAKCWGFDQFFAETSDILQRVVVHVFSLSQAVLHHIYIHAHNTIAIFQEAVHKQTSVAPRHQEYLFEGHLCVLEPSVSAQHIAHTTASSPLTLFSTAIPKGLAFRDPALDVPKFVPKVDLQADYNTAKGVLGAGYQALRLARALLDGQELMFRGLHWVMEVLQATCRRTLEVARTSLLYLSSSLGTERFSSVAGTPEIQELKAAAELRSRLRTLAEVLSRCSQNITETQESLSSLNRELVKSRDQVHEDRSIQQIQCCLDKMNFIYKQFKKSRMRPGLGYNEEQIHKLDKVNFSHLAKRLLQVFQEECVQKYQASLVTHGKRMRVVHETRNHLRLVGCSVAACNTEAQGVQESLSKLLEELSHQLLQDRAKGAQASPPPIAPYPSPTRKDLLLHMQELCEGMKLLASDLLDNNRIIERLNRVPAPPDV
# [11] = target: T4, Inhibitor of nuclear factor kappa-B kinase subunit epsilon (Homo sapiens); details: at 1 µM
# [12] = target: T5, Serine/threonine-protein kinase Nek1 (Homo sapiens) (UniProt Q96PY6); details: at 0.1 µM
# T5 sequence (whole entry): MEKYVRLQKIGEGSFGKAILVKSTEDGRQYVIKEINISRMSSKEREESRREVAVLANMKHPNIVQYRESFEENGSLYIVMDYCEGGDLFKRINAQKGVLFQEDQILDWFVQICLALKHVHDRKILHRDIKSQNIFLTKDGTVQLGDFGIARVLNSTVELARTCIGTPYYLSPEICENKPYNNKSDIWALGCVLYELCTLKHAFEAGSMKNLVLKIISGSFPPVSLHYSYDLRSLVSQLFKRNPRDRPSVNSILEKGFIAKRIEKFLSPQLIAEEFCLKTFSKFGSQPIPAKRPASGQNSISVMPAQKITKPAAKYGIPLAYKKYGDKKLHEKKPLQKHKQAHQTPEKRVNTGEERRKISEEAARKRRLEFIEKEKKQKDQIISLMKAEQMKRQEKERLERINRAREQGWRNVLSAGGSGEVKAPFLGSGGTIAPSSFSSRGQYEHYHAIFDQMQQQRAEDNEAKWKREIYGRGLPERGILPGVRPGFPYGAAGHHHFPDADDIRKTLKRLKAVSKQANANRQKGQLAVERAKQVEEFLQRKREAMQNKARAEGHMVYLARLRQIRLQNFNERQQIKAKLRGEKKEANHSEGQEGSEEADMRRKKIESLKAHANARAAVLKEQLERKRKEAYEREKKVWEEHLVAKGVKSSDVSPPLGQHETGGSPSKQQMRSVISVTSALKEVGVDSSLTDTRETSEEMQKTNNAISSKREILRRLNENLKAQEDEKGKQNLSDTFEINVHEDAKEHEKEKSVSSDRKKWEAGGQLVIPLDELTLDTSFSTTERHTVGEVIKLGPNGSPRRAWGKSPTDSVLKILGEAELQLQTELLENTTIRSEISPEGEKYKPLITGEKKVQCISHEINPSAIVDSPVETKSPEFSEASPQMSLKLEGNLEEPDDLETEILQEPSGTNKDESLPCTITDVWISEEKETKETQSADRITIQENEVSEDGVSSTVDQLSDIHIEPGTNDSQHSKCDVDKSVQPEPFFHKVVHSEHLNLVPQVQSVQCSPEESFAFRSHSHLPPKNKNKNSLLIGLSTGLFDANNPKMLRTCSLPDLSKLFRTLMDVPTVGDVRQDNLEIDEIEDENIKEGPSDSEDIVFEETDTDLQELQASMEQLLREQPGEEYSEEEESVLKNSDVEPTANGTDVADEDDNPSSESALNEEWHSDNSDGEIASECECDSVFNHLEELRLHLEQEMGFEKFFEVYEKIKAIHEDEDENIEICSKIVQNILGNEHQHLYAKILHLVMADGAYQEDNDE
# [13] = target: T5, Serine/threonine-protein kinase Nek1 (Homo sapiens); details: at 1 µM
# [14] = target: T6, Serine/threonine-protein kinase Nek2 (Homo sapiens) (UniProt P51955); details: at 0.1 µM
# T6 sequence (whole entry): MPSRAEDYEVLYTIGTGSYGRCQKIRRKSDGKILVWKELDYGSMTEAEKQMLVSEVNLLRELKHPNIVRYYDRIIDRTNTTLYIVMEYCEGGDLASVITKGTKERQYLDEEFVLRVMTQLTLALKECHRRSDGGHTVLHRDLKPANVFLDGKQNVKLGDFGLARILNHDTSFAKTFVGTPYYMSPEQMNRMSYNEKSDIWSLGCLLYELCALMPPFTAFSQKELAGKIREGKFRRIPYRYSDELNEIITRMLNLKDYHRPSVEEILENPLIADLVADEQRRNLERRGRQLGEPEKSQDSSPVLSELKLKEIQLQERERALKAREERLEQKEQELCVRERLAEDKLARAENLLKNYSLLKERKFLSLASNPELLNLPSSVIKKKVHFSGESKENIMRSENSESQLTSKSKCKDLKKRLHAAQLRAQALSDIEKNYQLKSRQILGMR
# [15] = target: T6, Serine/threonine-protein kinase Nek2 (Homo sapiens); details: at 1 µM
# [16] = target: Serine/threonine-protein kinase Nek6 (Homo sapiens) (UniProt Q9HC98); details: at 0.1 µM
# [17] = target: Serine/threonine-protein kinase Nek6 (Homo sapiens) (UniProt Q9HC98); details: at 1 µM
# [18] = target: Serine/threonine-protein kinase Nek7 (Homo sapiens) (UniProt Q8TDX7); details: at 0.1 µM
# [19] = target: Serine/threonine-protein kinase Nek7 (Homo sapiens) (UniProt Q8TDX7); details: at 1 µM
# [20] = target: T7, Serine/threonine-protein kinase Nek9 (Homo sapiens) (UniProt Q8TD19); details: at 0.1 µM;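 also: reported value is the mean percent inhibition of NEK9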
# T7 sequence (whole entry): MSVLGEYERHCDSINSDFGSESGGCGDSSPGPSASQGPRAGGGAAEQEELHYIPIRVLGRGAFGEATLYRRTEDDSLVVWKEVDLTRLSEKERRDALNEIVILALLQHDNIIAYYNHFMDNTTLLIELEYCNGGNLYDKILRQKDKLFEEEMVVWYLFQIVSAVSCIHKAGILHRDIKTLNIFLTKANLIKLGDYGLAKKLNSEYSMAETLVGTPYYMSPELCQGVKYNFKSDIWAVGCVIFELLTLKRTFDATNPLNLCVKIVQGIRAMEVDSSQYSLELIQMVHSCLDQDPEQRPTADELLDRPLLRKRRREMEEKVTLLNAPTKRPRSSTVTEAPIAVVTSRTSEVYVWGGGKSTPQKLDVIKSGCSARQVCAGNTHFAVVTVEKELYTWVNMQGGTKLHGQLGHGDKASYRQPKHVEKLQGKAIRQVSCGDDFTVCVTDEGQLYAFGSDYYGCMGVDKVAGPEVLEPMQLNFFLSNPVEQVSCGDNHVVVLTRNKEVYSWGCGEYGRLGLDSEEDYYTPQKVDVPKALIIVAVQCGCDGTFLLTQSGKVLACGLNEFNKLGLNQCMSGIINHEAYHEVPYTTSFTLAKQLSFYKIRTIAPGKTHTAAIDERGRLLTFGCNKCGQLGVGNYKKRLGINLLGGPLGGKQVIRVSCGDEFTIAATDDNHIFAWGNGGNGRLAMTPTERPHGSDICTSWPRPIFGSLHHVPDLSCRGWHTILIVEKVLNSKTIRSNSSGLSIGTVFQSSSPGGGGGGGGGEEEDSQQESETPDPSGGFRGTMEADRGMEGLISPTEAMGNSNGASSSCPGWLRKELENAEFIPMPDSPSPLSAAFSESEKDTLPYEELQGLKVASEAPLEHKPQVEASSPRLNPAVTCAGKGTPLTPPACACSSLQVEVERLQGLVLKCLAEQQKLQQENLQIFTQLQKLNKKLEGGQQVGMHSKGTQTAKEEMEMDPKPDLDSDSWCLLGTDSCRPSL
# Chain of Casein kinase II subunit alpha (Homo sapiens) (P68400 whole entry, looked up): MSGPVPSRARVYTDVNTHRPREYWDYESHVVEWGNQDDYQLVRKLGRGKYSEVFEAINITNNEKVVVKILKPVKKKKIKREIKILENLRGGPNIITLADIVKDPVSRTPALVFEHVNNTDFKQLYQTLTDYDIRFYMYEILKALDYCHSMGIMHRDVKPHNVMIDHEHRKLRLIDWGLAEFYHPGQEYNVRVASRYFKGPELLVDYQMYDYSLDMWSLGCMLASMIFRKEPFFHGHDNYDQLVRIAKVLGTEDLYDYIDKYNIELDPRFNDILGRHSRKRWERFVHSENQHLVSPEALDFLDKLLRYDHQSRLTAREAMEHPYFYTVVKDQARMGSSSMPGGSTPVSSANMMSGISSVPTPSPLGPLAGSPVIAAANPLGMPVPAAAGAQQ
# Chain of Serine/threonine-protein kinase Nek7 (Homo sapiens) (Q8TDX7 whole entry, looked up): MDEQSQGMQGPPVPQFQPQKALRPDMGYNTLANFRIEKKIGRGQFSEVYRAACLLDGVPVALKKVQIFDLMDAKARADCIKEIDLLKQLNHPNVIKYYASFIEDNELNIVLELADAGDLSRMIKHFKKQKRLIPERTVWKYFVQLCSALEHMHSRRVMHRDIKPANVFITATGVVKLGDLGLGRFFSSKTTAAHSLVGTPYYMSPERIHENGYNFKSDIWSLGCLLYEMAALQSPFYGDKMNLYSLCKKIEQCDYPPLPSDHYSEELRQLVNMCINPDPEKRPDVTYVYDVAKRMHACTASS
# Chain of Serine/threonine-protein kinase Nek6 (Homo sapiens) (Q9HC98 whole entry): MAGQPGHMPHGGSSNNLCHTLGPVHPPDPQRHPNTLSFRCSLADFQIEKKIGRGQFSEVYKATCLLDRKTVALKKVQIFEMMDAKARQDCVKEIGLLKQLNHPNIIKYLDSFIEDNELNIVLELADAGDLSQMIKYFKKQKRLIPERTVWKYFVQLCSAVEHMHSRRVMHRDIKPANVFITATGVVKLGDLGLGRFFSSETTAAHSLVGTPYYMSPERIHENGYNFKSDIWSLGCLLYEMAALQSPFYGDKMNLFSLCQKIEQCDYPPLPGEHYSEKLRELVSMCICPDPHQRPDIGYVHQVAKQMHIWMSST
# Chain of Sphingosine kinase 1 (Homo sapiens) (Q9NYA1 whole entry): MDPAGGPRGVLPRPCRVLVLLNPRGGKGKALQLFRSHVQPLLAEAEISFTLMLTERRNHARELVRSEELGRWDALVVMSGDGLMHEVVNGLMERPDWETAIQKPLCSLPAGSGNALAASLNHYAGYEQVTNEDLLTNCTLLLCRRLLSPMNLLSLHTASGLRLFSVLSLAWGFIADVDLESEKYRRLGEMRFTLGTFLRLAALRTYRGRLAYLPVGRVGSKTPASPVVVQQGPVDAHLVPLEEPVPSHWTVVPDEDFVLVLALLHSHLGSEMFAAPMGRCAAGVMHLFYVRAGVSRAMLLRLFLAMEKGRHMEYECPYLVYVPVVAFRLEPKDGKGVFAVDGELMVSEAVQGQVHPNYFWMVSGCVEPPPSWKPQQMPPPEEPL
structure (smiles),measurement,setting,value
Cc1nnc(-c2ccc(C)c(-c3ccc(C(=O)NCc4ccc(Cl)cc4)cc3)c2)o1,inhibition,[1],-3.95%
same,inhibition,[2],0.02%
same,inhibition,[3],0.44%
same,inhibition,[4],2.9%
same,inhibition,[5],5.39%
same,inhibition,[6],8.21%
same,inhibition,[7],5.98%
same,inhibition,[8],6.95%
same,inhibition,[9],4.95%
same,inhibition,[10],5.66%
same,inhibition,[11],5.13%
same,inhibition,[12],2.48%
same,inhibition,[13],4.54%
same,inhibition,[14],4.28%
same,inhibition,[15],3.25%
same,inhibition,[16],3.46%
same,inhibition,[17],5.29%
same,inhibition,[18],5.57%
same,inhibition,[19],3.78%
same,inhibition,[20],6.68%
